Holding throughout (experiment): PBM; 200 nM protein, PBS
Conditions in all cases: dsDNA, one strand shown

Test [1] deals with T1, PAX4 (Homo sapiens, UniProt O43316 9-242, R200K).
T1 sequence: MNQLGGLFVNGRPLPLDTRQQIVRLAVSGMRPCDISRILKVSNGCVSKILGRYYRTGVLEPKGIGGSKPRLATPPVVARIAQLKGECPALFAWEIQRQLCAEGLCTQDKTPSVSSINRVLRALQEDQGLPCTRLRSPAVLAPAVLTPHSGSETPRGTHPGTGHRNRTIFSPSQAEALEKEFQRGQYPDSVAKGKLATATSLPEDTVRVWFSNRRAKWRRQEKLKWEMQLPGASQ

The target in test [2] is T2, PAX4 (Homo sapiens, UniProt O43316 9-242).
T2 sequence: T1 sequence with K192R

Test [3] has as its target HOXA2 (Homo sapiens, UniProt O43364 129-215, R185T).
The target in test [4] is ALX3 (Homo sapiens, UniProt O95076 139-225, N203Q).
The target in test [5] is T3, PAX4 (Homo sapiens, UniProt O43316 9-242, R200Q).
T3 sequence: T1 sequence with K192Q

Test [6] has as its target HOXA2 (Homo sapiens, UniProt O43364 129-215, R185K).
Test [7] has as its target T4, PAX4 (Homo sapiens, UniProt O43316 9-242, F177V).
T4 sequence: T1 sequence with F169V, K192R

Test [8] deals with MSX2 (Homo sapiens, UniProt P35548 130-214).
In test [9] the target is ALX3 (Homo sapiens, UniProt O95076 139-225).
The target in test [10] is T5, PAX4 (Homo sapiens, UniProt O43316 9-242, F177Y).
T5 sequence: T1 sequence with F169Y, K192R

Test [11] addresses ALX3 (Homo sapiens, UniProt O95076 139-225, L168V).
For test [12], the target named is T6, PAX4 (Homo sapiens, UniProt O43316 9-242, R227W).
T6 sequence: T1 sequence with K192R, R219W

In test [13] the target is HOXA2 (Homo sapiens, UniProt O43364 129-215, Y150S).
Test [14] addresses HOXA4 (Homo sapiens, UniProt Q00056 201-287, W262F).
For test [15], the target named is ALX3 (Homo sapiens, UniProt O95076 139-225, N203S).
Test [16] has as its target HOXA2 (Homo sapiens, UniProt O43364 129-215).
For test [17], the target named is HOXA7 (Homo sapiens, UniProt P31268 116-202).
Test [18] has as its target HOXA7 (Homo sapiens, UniProt P31268 116-202, W177C).
Test [19] concerns the target T7, VENTX (Homo sapiens, UniProt O95231 78-163, R121Q).
T7 sequence: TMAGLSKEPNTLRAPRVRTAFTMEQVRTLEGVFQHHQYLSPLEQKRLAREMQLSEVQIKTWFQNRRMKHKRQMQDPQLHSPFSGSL

Test [20] addresses T8, VENTX (Homo sapiens, UniProt O95231 78-163, Y115F).
T8 sequence: T7 sequence with Y38F, Q44R

Substitutions are numbered along the chain they refer to.

ALX3 (Homo sapiens, UniProt O95076 139-225, L168V), sequence (O95076 139-225 L168V): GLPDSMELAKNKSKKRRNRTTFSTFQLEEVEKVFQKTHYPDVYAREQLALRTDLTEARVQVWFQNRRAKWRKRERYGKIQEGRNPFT
ALX3 (Homo sapiens, UniProt O95076 139-225, N203S), sequence (O95076 139-225 N203S): as the sequence (O95076 139-225 L168V) above, with V30L, N65S counted along it
ALX3 (Homo sapiens, UniProt O95076 139-225, N203Q), sequence (O95076 139-225 N203Q): as the sequence (O95076 139-225 L168V) above, with V30L, N65Q counted along it
HOXA4, sequence (Q00056 201-287 W262F): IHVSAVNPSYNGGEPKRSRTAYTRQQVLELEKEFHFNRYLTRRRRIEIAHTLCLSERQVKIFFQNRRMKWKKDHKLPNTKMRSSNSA
ALX3 (Homo sapiens, UniProt O95076 139-225), sequence (O95076 139-225): as the sequence (O95076 139-225 L168V) above, with V30L counted along it
HOXA2 (Homo sapiens, UniProt O43364 129-215, R185T), sequence (O43364 129-215 R185T): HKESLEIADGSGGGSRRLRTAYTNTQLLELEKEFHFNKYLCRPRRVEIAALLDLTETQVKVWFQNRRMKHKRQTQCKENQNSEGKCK
MSX2, sequence (P35548 130-214): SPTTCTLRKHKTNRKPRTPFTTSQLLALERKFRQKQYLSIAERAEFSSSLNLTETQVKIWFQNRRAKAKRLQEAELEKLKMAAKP
HOXA7 (Homo sapiens, UniProt P31268 116-202, W177C), sequence (P31268 116-202 W177C): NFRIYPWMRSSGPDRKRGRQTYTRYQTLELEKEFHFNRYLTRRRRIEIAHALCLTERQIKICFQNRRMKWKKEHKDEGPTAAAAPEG
HOXA2 (Homo sapiens, UniProt O43364 129-215, R185K), sequence (O43364 129-215 R185K): as the sequence (O43364 129-215 R185T) above, with T57K counted along it
HOXA7 (Homo sapiens, UniProt P31268 116-202), sequence (P31268 116-202): as the sequence (P31268 116-202 W177C) above, with C62W counted along it
HOXA2 (Homo sapiens, UniProt O43364 129-215), sequence (O43364 129-215): as the sequence (O43364 129-215 R185T) above, with T57R counted along it
HOXA2 (Homo sapiens, UniProt O43364 129-215, Y150S), sequence (O43364 129-215 Y150S): as the sequence (O43364 129-215 R185T) above, with Y22S, T57R counted along it

As to AATTAAGT, the binding signal in test [1] was 11.6 upbm affinity estimate (log intensity, higher = more binding, comparable within an allelic series); in [2] it was 12.1 upbm affinity estimate (log intensity, higher = more binding, comparable within an allelic series); in [3], 12.1 upbm affinity estimate (log intensity, higher = more binding, comparable within an allelic series); in [4] it was 8.5 upbm affinity estimate (log intensity, higher = more binding, comparable within an allelic series); in [5], 11.9 upbm affinity estimate (log intensity, higher = more binding, comparable within an allelic series); in [6], 12.8 upbm affinity estimate (log intensity, higher = more binding, comparable within an allelic series). The binding signal in test [7] is 10.5 upbm affinity estimate (log intensity, higher = more binding, comparable within an allelic series); in [8] it was 13.3 upbm affinity estimate (log intensity, higher = more binding, comparable within an allelic series); in [9], 12.5 upbm affinity estimate (log intensity, higher = more binding, comparable within an allelic series); in [10], 10.9 upbm affinity estimate (log intensity, higher = more binding, comparable within an allelic series); in [11], 10 upbm affinity estimate (log intensity, higher = more binding, comparable within an allelic series); in test [12] it was 10.8 upbm affinity estimate (log intensity, higher = more binding, comparable within an allelic series). Moreover, the binding signal in test [13] was 10.8 upbm affinity estimate (log intensity, higher = more binding, comparable within an allelic series); in test [14], 11.4 upbm affinity estimate (log intensity, higher = more binding, comparable within an allelic series); in test [15] it was 8.69 upbm affinity estimate (log intensity, higher = more binding, comparable within an allelic series); in [16], 11.7 upbm affinity estimate (log intensity, higher = more binding, comparable within an allelic series).

For TAATTGAA, the binding signal is 12.5 upbm affinity estimate (log intensity, higher = more binding, comparable within an allelic series) in test [3]; 8.33 upbm affinity estimate (log intensity, higher = more binding, comparable within an allelic series) in test [4]; 13.6 upbm affinity estimate (log intensity, higher = more binding, comparable within an allelic series) in [8]; 12.5 upbm affinity estimate (log intensity, higher = more binding, comparable within an allelic series) in test [9]; 10 upbm affinity estimate (log intensity, higher = more binding, comparable within an allelic series) in [11]; 8.47 upbm affinity estimate (log intensity, higher = more binding, comparable within an allelic series) in test [15].

As for CAATTACG, the binding signal in [8] is 13.7 upbm affinity estimate (log intensity, higher = more binding, comparable within an allelic series); in test [14] it was 10.9 upbm affinity estimate (log intensity, higher = more binding, comparable within an allelic series).

Regarding AATTAAGG, the binding signal is 8.39 upbm affinity estimate (log intensity, higher = more binding, comparable within an allelic series) in test [4]; 12.2 upbm affinity estimate (log intensity, higher = more binding, comparable within an allelic series) in [9]; 9.9 upbm affinity estimate (log intensity, higher = more binding, comparable within an allelic series) in test [11]; 8.48 upbm affinity estimate (log intensity, higher = more binding, comparable within an allelic series) in test [15].

In the case of AATTAACT, the binding signal in [17] was 11.2 upbm affinity estimate (log intensity, higher = more binding, comparable within an allelic series); in test [1], 11.7 upbm affinity estimate (log intensity, higher = more binding, comparable within an allelic series); in [2], 12.3 upbm affinity estimate (log intensity, higher = more binding, comparable within an allelic series); in test [3], 12.5 upbm affinity estimate (log intensity, higher = more binding, comparable within an allelic series); in test [4], 8.48 upbm affinity estimate (log intensity, higher = more binding, comparable within an allelic series); in [5], 12.1 upbm affinity estimate (log intensity, higher = more binding, comparable within an allelic series). In addition, the binding signal in [7] is 10.5 upbm affinity estimate (log intensity, higher = more binding, comparable within an allelic series); in test [8] it was 13.5 upbm affinity estimate (log intensity, higher = more binding, comparable within an allelic series); in test [9], 12.5 upbm affinity estimate (log intensity, higher = more binding, comparable within an allelic series); in [10] it was 10.9 upbm affinity estimate (log intensity, higher = more binding, comparable within an allelic series); in [11], 10.2 upbm affinity estimate (log intensity, higher = more binding, comparable within an allelic series); in test [12], 10.9 upbm affinity estimate (log intensity, higher = more binding, comparable within an allelic series). The binding signal in test [18] is 8.89 upbm affinity estimate (log intensity, higher = more binding, comparable within an allelic series); in [14], 11.5 upbm affinity estimate (log intensity, higher = more binding, comparable within an allelic series); in test [15], 8.69 upbm affinity estimate (log intensity, higher = more binding, comparable within an allelic series).

Regarding AATTAGCC, the binding signal was 11.5 upbm affinity estimate (log intensity, higher = more binding, comparable within an allelic series) in test [1]; 12.1 upbm affinity estimate (log intensity, higher = more binding, comparable within an allelic series) in test [2]; 8.15 upbm affinity estimate (log intensity, higher = more binding, comparable within an allelic series) in test [4]; 11.7 upbm affinity estimate (log intensity, higher = more binding, comparable within an allelic series) in test [5]; 10.1 upbm affinity estimate (log intensity, higher = more binding, comparable within an allelic series) in test [7]; 13.3 upbm affinity estimate (log intensity, higher = more binding, comparable within an allelic series) in [8]. For the same sequence, the binding signal in test [9] was 12.3 upbm affinity estimate (log intensity, higher = more binding, comparable within an allelic series); in [10], 10.5 upbm affinity estimate (log intensity, higher = more binding, comparable within an allelic series); in test [11], 9.65 upbm affinity estimate (log intensity, higher = more binding, comparable within an allelic series); in [12], 10.6 upbm affinity estimate (log intensity, higher = more binding, comparable within an allelic series); in test [15], 8.23 upbm affinity estimate (log intensity, higher = more binding, comparable within an allelic series).

For the sequence ACAATTAG, the binding signal in test [19] was 11.8 upbm affinity estimate (log intensity, higher = more binding, comparable within an allelic series); in [20], 11.6 upbm affinity estimate (log intensity, higher = more binding, comparable within an allelic series); in [8] it was 13.7 upbm affinity estimate (log intensity, higher = more binding, comparable within an allelic series).
